The subject of experiment [1] is Proto-oncogene tyrosine-protein kinase receptor Ret (Homo sapiens), P07949 [Y791F]. As to conditions: at 1 µM.
Experiment [2] deals with Macrophage-stimulating protein receptor (Homo sapiens) (UniProt Q04912). As to conditions: at 0.1 µM.
Experiment [3] has the same target. As to conditions: at 1 µM.
Experiment [4] concerns the target Proto-oncogene tyrosine-protein kinase ROS (Homo sapiens) (UniProt P08922). As to conditions: at 0.1 µM.
Experiment [5] shares this target. Particulars: at 1 µM.
Experiment [6] addresses Proto-oncogene tyrosine-protein kinase Src (Homo sapiens) (UniProt P12931). As to conditions: at 0.1 µM.
Experiment [7] shares this target. Particulars: at 1 µM.
Experiment [8] deals with Tyrosine-protein kinase Srms (Homo sapiens) (UniProt Q9H3Y6). Particulars: at 0.1 µM.
Experiment [9] shares this target. Particulars: at 1 µM.
The target in experiment [10] is Tyrosine-protein kinase SYK (Homo sapiens) (UniProt P43405). Particulars: at 0.1 µM.
The target is the same in experiment [11]. Particulars: at 1 µM.
In experiment [12] the target is T1, Tyrosine-protein kinase Tec (Homo sapiens) (UniProt P42680).
T1 sequence (whole entry): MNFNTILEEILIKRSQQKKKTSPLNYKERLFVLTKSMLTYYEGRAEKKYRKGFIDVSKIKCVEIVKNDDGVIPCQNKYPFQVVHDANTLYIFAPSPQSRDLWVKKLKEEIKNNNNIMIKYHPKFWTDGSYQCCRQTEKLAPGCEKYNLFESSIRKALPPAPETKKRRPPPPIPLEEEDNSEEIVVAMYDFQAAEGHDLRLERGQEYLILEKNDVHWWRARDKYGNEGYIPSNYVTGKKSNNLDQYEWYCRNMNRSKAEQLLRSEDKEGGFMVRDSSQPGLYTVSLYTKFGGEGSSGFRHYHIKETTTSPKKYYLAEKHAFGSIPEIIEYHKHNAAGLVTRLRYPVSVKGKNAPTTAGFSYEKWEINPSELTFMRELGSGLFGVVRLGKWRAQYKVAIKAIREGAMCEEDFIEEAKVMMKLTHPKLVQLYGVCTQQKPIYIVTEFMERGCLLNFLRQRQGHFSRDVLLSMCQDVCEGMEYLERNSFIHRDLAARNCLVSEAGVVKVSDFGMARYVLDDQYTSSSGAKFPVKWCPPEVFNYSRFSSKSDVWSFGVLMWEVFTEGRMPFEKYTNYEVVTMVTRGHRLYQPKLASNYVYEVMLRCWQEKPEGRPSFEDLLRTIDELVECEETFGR
Particulars: at 0.1 µM.

For experiment [13], the target named is T1, Tyrosine-protein kinase Tec (Homo sapiens). Particulars: at 1 µM.
Experiment [14] concerns the target Angiopoietin-1 receptor (Homo sapiens) (UniProt Q02763). As to conditions: at 0.1 µM.
Experiment [15] shares this target. As to conditions: at 1 µM.
Experiment [16] deals with T2, Non-receptor tyrosine-protein kinase TNK1 (Homo sapiens) (UniProt Q13470).
T2 sequence (whole entry): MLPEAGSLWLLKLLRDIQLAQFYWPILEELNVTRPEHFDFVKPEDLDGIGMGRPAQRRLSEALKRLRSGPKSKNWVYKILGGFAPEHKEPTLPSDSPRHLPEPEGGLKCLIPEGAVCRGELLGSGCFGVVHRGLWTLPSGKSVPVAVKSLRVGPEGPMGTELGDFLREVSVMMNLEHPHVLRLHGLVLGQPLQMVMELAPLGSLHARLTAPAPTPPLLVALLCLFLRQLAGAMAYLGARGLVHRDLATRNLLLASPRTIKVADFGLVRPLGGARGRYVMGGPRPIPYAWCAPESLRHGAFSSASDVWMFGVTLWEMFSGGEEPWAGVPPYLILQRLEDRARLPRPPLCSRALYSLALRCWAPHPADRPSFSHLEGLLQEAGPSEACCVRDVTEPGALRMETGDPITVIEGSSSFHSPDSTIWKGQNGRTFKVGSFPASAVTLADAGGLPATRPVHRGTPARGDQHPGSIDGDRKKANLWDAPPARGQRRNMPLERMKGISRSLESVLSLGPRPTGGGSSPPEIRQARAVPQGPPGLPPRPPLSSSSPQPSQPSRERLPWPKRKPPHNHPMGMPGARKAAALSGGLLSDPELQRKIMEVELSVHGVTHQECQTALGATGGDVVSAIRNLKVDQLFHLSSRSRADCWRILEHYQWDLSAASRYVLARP
Particulars: at 0.1 µM.

In experiment [17] the target is T2, Non-receptor tyrosine-protein kinase TNK1 (Homo sapiens). Particulars: at 1 µM.
Experiment [18] concerns the target Activated CDC42 kinase 1 (Homo sapiens) (UniProt Q07912). Particulars: at 0.1 µM.
The target is the same in experiment [19]. Particulars: at 1 µM.
For experiment [20], the target named is High affinity nerve growth factor receptor (Homo sapiens) (UniProt P04629). As to conditions: at 0.1 µM.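 Also: each value is a mean of replicate percent inhibition readings against TRKA kinase.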
Chain of High affinity nerve growth factor receptor (Homo sapiens) (P04629 33-796 limits assumed): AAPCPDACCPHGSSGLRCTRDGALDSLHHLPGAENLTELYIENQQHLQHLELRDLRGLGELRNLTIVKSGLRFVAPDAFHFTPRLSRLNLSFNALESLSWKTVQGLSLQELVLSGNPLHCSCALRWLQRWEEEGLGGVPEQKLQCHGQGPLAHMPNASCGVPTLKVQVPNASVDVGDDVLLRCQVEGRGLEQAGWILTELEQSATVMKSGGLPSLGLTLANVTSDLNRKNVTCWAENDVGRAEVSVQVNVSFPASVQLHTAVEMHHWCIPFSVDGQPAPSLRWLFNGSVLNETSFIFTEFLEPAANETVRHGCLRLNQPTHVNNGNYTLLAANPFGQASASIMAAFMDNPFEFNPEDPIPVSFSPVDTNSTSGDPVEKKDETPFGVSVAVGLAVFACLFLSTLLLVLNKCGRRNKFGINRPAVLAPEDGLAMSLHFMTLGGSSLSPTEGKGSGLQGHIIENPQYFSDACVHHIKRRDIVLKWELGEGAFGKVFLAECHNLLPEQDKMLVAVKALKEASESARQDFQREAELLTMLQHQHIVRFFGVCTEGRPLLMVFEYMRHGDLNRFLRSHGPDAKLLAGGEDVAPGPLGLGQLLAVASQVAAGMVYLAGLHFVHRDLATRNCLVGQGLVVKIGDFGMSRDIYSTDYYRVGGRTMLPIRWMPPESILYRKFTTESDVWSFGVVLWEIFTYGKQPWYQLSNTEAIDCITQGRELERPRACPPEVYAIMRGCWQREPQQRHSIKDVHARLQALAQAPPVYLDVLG

This note sets out measurements from ChEMBL document CHEMBL1961873, “Compounds: GSK PKIS; Assays: Nanosyn kinase panel” (2012).

Chain of Proto-oncogene tyrosine-protein kinase Src (Homo sapiens) (P12931 2-536 limits assumed): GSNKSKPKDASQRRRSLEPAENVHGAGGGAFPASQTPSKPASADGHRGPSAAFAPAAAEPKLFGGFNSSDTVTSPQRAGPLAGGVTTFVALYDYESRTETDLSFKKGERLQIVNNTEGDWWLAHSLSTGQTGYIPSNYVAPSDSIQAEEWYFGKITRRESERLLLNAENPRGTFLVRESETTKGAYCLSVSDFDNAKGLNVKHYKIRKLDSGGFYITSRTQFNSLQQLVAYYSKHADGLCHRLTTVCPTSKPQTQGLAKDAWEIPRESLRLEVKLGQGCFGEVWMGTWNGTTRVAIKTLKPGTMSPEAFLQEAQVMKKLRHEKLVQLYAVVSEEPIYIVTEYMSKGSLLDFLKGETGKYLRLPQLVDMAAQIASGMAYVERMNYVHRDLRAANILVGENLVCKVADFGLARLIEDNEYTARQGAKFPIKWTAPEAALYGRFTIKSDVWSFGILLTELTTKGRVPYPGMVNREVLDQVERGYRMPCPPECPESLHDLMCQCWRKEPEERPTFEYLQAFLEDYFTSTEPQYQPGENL
Chain of Macrophage-stimulating protein receptor (Homo sapiens) (Q04912 25-304 limits assumed): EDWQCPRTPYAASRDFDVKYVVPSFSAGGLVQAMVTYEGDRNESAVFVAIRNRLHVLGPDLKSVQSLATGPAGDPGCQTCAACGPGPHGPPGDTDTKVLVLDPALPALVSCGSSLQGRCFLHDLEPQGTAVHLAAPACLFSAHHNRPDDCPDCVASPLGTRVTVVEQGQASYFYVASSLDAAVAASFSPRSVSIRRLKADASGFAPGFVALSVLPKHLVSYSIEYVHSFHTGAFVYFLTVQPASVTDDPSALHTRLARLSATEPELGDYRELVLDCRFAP
Chain of Macrophage-stimulating protein receptor (Homo sapiens) (Q04912 310-1400 limits assumed): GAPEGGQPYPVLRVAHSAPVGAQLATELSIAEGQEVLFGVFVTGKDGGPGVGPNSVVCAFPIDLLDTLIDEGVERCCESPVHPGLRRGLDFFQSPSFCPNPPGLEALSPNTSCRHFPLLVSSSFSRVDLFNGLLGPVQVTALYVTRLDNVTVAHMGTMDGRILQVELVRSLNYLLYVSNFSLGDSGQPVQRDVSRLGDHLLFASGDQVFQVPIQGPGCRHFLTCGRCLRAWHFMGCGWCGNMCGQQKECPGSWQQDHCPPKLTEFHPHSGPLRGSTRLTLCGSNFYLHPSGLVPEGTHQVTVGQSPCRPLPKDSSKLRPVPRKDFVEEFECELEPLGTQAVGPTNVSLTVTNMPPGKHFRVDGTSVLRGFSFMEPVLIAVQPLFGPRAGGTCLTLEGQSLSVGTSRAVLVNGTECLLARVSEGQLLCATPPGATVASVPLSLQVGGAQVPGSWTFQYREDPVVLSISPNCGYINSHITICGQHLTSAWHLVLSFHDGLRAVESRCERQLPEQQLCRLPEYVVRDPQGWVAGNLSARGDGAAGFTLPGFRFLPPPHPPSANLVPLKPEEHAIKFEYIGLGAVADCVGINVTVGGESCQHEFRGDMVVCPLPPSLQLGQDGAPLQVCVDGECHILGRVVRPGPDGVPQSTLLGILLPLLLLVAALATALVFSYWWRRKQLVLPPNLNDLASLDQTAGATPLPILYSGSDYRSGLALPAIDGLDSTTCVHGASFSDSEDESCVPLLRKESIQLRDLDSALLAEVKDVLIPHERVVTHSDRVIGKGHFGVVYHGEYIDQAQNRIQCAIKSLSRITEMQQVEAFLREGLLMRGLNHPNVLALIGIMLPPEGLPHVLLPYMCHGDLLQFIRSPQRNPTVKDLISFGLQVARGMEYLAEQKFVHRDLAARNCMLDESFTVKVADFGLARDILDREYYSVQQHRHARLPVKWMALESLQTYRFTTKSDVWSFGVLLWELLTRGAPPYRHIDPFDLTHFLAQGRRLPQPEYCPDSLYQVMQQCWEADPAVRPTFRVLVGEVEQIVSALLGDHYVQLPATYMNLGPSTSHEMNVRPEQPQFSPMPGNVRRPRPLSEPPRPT
Chain of Proto-oncogene tyrosine-protein kinase ROS (Homo sapiens) (P08922 whole entry): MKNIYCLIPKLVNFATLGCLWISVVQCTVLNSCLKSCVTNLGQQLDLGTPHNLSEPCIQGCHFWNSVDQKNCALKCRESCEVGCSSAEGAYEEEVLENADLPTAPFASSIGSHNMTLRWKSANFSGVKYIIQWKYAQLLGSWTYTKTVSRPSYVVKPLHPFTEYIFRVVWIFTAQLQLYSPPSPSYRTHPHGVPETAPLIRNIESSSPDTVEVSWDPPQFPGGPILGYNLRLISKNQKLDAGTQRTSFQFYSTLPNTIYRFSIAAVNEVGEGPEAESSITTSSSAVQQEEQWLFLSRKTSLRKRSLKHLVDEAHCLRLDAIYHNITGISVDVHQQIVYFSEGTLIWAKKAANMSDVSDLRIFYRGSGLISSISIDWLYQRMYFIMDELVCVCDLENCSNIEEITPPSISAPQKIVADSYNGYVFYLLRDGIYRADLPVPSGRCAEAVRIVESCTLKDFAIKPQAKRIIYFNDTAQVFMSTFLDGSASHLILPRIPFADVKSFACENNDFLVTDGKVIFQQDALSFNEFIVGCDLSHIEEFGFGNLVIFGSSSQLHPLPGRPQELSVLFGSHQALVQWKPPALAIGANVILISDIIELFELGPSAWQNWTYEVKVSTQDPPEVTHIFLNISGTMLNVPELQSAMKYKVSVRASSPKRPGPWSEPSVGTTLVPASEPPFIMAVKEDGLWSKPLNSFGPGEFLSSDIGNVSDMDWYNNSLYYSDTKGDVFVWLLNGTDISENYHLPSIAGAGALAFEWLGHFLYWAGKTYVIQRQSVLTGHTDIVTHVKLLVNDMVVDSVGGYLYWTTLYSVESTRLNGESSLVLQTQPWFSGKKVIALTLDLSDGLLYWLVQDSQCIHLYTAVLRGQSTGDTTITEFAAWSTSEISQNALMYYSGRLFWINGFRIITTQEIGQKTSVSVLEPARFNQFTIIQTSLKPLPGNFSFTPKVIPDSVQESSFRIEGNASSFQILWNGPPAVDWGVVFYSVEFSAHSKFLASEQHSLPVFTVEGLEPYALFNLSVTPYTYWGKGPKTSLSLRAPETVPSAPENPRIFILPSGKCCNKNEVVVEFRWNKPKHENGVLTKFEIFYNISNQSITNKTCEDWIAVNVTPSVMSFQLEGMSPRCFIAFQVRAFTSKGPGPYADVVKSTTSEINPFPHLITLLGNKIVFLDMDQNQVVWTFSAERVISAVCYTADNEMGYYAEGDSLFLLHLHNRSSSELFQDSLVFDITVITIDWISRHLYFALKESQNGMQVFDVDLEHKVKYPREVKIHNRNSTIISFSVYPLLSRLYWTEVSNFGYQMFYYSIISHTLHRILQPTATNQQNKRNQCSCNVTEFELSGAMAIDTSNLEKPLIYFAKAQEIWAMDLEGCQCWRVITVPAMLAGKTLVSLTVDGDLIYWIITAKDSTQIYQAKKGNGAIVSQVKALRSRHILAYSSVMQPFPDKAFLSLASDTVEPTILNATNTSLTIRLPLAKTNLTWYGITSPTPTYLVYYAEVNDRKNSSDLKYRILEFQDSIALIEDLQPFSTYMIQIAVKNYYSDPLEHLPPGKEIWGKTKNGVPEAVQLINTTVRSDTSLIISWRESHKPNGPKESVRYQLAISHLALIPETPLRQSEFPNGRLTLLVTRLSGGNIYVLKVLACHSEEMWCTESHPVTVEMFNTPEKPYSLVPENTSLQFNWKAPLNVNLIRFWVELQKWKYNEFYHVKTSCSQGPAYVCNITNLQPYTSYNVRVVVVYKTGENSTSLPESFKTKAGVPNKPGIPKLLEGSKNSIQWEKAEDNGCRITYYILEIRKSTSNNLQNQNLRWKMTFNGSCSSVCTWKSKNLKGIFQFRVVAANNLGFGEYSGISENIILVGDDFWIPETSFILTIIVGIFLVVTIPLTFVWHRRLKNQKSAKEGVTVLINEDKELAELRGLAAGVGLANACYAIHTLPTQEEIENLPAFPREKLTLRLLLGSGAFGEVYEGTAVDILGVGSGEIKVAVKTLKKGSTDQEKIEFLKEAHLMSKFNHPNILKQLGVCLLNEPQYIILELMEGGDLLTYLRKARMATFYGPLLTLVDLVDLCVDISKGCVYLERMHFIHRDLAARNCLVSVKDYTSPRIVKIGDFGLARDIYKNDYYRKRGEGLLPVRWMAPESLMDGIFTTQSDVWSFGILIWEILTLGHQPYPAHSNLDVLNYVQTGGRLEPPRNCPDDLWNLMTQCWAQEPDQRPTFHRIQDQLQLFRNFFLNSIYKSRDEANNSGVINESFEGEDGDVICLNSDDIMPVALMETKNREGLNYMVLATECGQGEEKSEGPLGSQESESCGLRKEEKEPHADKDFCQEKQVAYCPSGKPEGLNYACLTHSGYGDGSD

For the compound `CN1CCC(C(=O)Nc2n[nH]c3nnc(-c4ccccc4)cc23)CC1`, the inhibition in [1] is 10%; in [2] it was -1.52%; in experiment [3], 14.1%; in experiment [4], 5.55%; in experiment [5], 9.8%; in experiment [6] it was 9.17%. The inhibition in experiment [7] was 8.13%; in experiment [8] it was -0.14%; in experiment [9], -5.75%; in experiment [10], -4.25%; in experiment [11] it was -1.15%; in experiment [12], 3.47%. The inhibition is 4.52% in experiment [13]; 2.55% in [14]; 7% in experiment [15]; 2.98% in [16]; 7.95% in [17]; 1.4% in [18]. Moreover, the figures for the inhibition in experiment [19] and in experiment [20] were 1.85% and 0.43%, respectively.

As for `O=C(Nc1n[nH]c2nc(-c3ccco3)c(Br)cc12)C1CC1`, the inhibition in [1] is -2.51%; in [2] it was 1.47%; in experiment [3], 4.05%; in experiment [4], 3.63%; in experiment [5], 3.03%; in experiment [6], 12.5%. Further, the inhibition is 14.2% in [7]; -2.24% in experiment [8]; -0.3% in [9]; 0.12% in [10]; -0.45% in experiment [11]; 4.92% in experiment [12]. Moreover, the inhibition in [13] was 9.1%; in experiment [14], 7.26%; in experiment [15], 13.7%; in experiment [16] it was 2.22%; in [17], -0.4%; in experiment [18] it was 0.93%. The inhibition in [19] is 0.24%; in experiment [20] it was 3.1%.

Regarding `CCn1c(-c2nonc2N)nc2cnc(Oc3cccc(NC(=O)c4ccc(OCCN5CCOCC5)cc4)c3)cc21`, the inhibition was determined as 7.86% in [1]; 3.1% in experiment [2]; 5% in [3]; 8.56% in experiment [4]; 11% in experiment [5]; 3.92% in experiment [6]. For the same compound, the inhibition in experiment [7] was 7.72%; in experiment [8], -0.56%; in experiment [9], -0.69%; in experiment [10], -4.21%; in experiment [11], 1.88%; in experiment [12], 3.35%. Also, the inhibition in [13] was 5.81%; in [14], 3.75%; in [15] it was 6.59%; in [16] it was 0.95%; in experiment [17], 5.9%; in [18] it was -0.31%. Also, the inhibition in experiment [19] is -0.19%; in [20], 4.32%.

For the compound `COc1cc2ncn(-c3cc(OCc4ccccc4C(F)(F)F)c(C(N)=O)s3)c2cc1OC`, the inhibition in [1] worked out at 50.6%; in experiment [2] it was 4.5%; in experiment [3], 8.36%; in experiment [4], 5.76%; in experiment [5], 20.6%; in [6], 8.15%. Further, the inhibition is 21.2% in experiment [7]; -2.2% in experiment [8]; -0.81% in experiment [9]; -2.39% in experiment [10]; -7.75% in experiment [11]; -1.86% in [12]. Also, the inhibition came to 7.03% in experiment [13]; 6.11% in experiment [14]; 20.9% in experiment [15]; 12.5% in [16]; 59.1% in experiment [17]; 0.63% in experiment [18]. The inhibition in experiment [19] is 6.53%; in experiment [20], 2.57%.

For the compound `COc1ccc(-c2coc3ncnc(N)c23)cc1`, the inhibition came out at 11% in experiment [1]; 8.95% in experiment [2]; 5.93% in experiment [3]; 6.03% in experiment [4]; 7.88% in [5]; 5.47% in [6]. The inhibition is 8.84% in experiment [7]; -2.61% in [8]; -2.53% in [9]; -0.77% in experiment [10]; -0.96% in experiment [11]; 3.6% in experiment [12]. Also, the inhibition in experiment [13] was 5.59%; in experiment [14], 2.58%; in [15], 7.38%; in [16], 0.94%; in experiment [17], -4.86%; in experiment [18] it was 0.34%. The figures for the inhibition in experiment [19] and in [20] were 1.05% and 1.6%, respectively.

Regarding `CS(=O)(=O)CCNCc1ccc(-c2ccc3ncnc(Nc4ccc(OCc5cccc(F)c5)c(C(F)(F)F)c4)c3c2)o1`, the inhibition was 3.86% in experiment [1]; 3.73% in [2]; 5% in experiment [3]; 6.01% in experiment [4]; 4.01% in [5]; -1.31% in experiment [6]. The inhibition was 8.28% in [7]; -1.21% in experiment [8]; -1.42% in [9]; -6.45% in [10]; 1.13% in experiment [11]; 3.58% in [12]. The inhibition in experiment [13] came out at 4.26%; in [14], 4.55%; in experiment [15], 5.67%; in experiment [16], 4.87%; in experiment [17] it was 10.5%; in experiment [18], 0.57%. For the same compound, the inhibition in [19] amounted to 1.13%; in experiment [20], 1.7%.

In the case of `CS(=O)(=O)CCN(CC#N)Cc1ccc(-c2ccc3ncnc(Nc4ccc(OCc5cccc(F)c5)c(Cl)c4)c3c2)o1`, the inhibition in experiment [1] turned out to be 3.1%; in [2] it was 0.07%; in [3], 0.14%; in [4], 6.53%; in experiment [5] it was 4.3%; in experiment [6], 3.38%. Moreover, the inhibition was 4.01% in [7]; 1.13% in experiment [8]; -1.83% in experiment [9]; 1.85% in experiment [10]; 1.94% in experiment [11]; -2.12% in experiment [12]. For the same compound, the inhibition was -1.96% in [13]; 2.27% in experiment [14]; 1.84% in experiment [15]; 2.76% in experiment [16]; 23.2% in experiment [17]; -0.59% in experiment [18]. In addition, the inhibition in [19] is 0.01%; in experiment [20] it was 2.64%.

What is called inhibition is the change of the read-out against control, counted positive when it falls.
